Hit rate of the full screen: of about 5,600 compounds, about 4,500 (80%) were called active. No stated cut-off is given here; in the data, active means inhibition above about 10%; inactive means the rest. The set was probably picked from earlier hits. Not all results are given here.
test: inhibition of coupled GDH and TPI enzymes – biochemical, fluorescence, high throughput, artefact control for M. tuberculosis FBA inhibitor project (AID 652141); settings: GDH-TPI coupled enzyme counterscreen, at 1 µM, active compounds read high

Compound | inhibition
COc1ccc(-c2cc(C(=O)Nc3ccccc3O)c3ccccc3n2)cc1 | 114% (active)
CCOC(=O)N1CCC(NC(=O)c2cnn3ccccc23)CC1 | 33.9% (active)
Cc1cc(C)c2nc3nc(C)cc(C)c3c(N)c2c1 | 22.9% (active)
O=C1C(=O)N(c2ccccc2)C(c2ccccc2)C1c1ccccc1 (stereo not drawn) | 0.69% (inactive)
COc1ccc2c(c1OC)C(=O)N(c1ncn[nH]1)C2 | 53% (active)
CC[C@@H]1Cc2cc(O)ccc2C2=C1c1ccc(O)cc1C[C@H]2CC | 79.8% (active)
COc1ccccc1C(=O)Nc1ccc(OCC(=O)N2CCCCC2)cc1 | 137% (active)
COCCCn1c(CCC(=O)O)ccc1-c1ccc(F)cc1 | 43.6% (active)
O=C(NCCN1CCN(Cc2ccccc2)CC1)c1cc2c(=O)[nH]c3ccccc3c2s1 | 125% (active)
Cc1ccsc1C(=O)N[C@@H](C)c1nnc2ccccn12 | 110% (active)
Fc1ccc(N2N=C(c3cccs3)CC2c2ccco2)c(F)c1 (stereo not drawn) | -3.03% (inactive)
O=C(NCCCN1CCOCC1)c1cnn2c(-c3ccccc3)cc(-c3ccccc3)nc12 | 79.2% (active)
CC(=O)c1sc2nc(SCC(=O)N3CCCCC3)[nH]c(=O)c2c1C | 55.4% (active)
CCCn1nc2cc(C(=O)NCc3ccccc3)ccc2c1OCC | -3.32% (inactive)
COc1cc(/C=C/c2ccc(/C=C/c3cc(OC)c(OC)c(OC)c3)cc2)cc(OC)c1OC | 11.4% (active)
COc1ccccc1N1N=C(c2cccs2)CC1c1ccccc1 (stereo not drawn) | 46.6% (active)
COc1ccc(C2CC(c3cccs3)=NN2c2ccccc2)cc1 (stereo not drawn) | 23.7% (active)
CC(C)c1nc(N2CCOCC2)c(C#N)c2c1COC(C)(C)C2 | 32.5% (active)
CCC1C(=O)c2ccccc2N(C)C1=O (stereo not drawn) | -6.39% (inactive)
COc1ccc(CNC(=O)c2c[nH]c3c(OC)cc(OC)cc3c2=O)cc1 | -3.81% (inactive)
COc1cc2nc(N3CCN(C(=O)[C@@H]4CCCO4)CC3)nc(N)c2cc1OC | 81.7% (active)

Compound | inhibition
CC(=O)N1CCN(C(=O)c2cc(-c3ccc(Cl)s3)nc3ccccc23)CC1 | -3.53% (inactive)
CCOc1c2ccc(C(=O)NC3CCCc4ccccc43)cc2nn1CC (stereo not drawn) | 7.23% (inactive)
Cc1c(CCC(=O)O)c(=O)oc2cc(OCc3ccc(Br)cc3)ccc12 | 1.56% (inactive)
COc1cccc(NC(=O)CN(C)CC(=O)Nc2ccc3c(c2)CCC3)c1 | 73.6% (active)
CCc1c(C)c2ccc(OC3CCCCC3=O)cc2oc1=O (stereo not drawn) | 78% (active)
Cc1ccc2nc(/C(C#N)=C\c3ccc(OC(=O)c4cccs4)cc3)[nH]c2c1 | 39% (active)
CNc1nc(-c2ccccc2)cc(-c2ccccc2)n1 | 73.9% (active)
CC(=O)Nc1ccc(-c2nc3ccccc3o2)cc1 | -2.16% (inactive)
O=C(NCCN1CCOCC1)c1cc(-c2cccs2)nc2ccccc12 | -3.18% (inactive)
CN(C)Cc1c(O)ccc2c(=O)c(-c3ccccc3Cl)coc12 | 3.78% (inactive)
COc1ccc2c(c1)cc1n2CCN=C1NN | 89.8% (active)
CCOc1ccc(-c2nnc(-c3ccco3)o2)cc1 | 65% (active)
O=C1OCCN1C(=O)[C@H]1[C@H](c2ccc(F)cc2)C(c2ccccc2)=NN1c1ccc(Br)cc1 | 38.6% (active)
O=C(NCc1ccccc1)c1onc(CSc2nc3ccccc3[nH]2)c1C(=O)NCc1ccccc1 | 55.8% (active)
CCNC(=S)Nc1ccc2c(c1)c(=O)n(C)n2Cc1ccc(Cl)cc1 | -3.99% (inactive)
C=CCNC(=O)c1ccc2c3n(nc2c1)-c1ccc(C)cc1CO3 | 160% (active)
Cc1cc(OCc2cc(C(=O)O)oc2C)c2c3c(c(=O)oc2c1)CCCC3 | 89.5% (active)
Cc1ccc2nc(-c3ccco3)c(Cc3cccc(Cl)c3)n2c1 | 63.6% (active)
N#CC1(Nc2ccc3c4c(cccc24)CC3)CCCCC1 | 103% (active)
CC(C)n1c(-c2cccs2)nc2ccccc21 | 68.4% (active)
Cc1nc(COc2cc3oc(=O)cc(C)c3cc2Cl)cs1 | 171% (active)

Compound | inhibition
Cc1cc(C)c2c(n1)nn1c(-n3ccnc3)cc(C)nc21 | -4.63% (inactive)
O=C(O)/C=C/c1cn(-c2ccccc2)nc1-c1cccs1 | 76.6% (active)
Cc1ccc(S(=O)(=O)N2CCN(C(=O)CSc3cc(C)ccc3C)CC2)c(C)c1 | 108% (active)
Cc1ccc(-c2nc3ccccc3[nH]c2=O)cc1 | 61.1% (active)
CCc1c(C)nc2cc(-c3cccs3)[nH]n2c1=O | 19.6% (active)
CCCc1nc2oc3c(=O)[nH]cnc3c2c2c1COC(C)(C)C2 | 101% (active)
Oc1ccc(Br)cc1C=Nc1ccc2[nH]ncc2c1 | 51.6% (active)
CCN(CC)c1ccc2cc(C(=O)O)c(=O)oc2c1 | 17.4% (active)
Cc1nn(C)c(Oc2ccccc2)c1CCNS(=O)(=O)c1ccc(F)cc1 | 124% (active)
Cc1ccc(Cn2c(C)nc3c(c2=O)c2nc4ccccc4nc2n3Cc2ccco2)cc1 | 48.7% (active)
COc1cc(C(F)(F)F)nc2c(Br)c(C(C)(C)C)nn12 | 47.7% (active)
COCc1cc(=O)[nH]c2cc(NC(=O)C(F)(F)F)c(C)cc12 | 67.2% (active)
COC(=O)c1c(C)c(C)nc(N)c1C#N | 49.5% (active)
CCOC(=O)Cc1c(C)nc2c(C#N)c(C)nn2c1C | 39.1% (active)
COCCCn1c(C(=O)NC2CCCCC2)cc2c(=O)n3cccc(C)c3nc21 | 53.1% (active)
Cc1noc(C)c1COc1ccc2ccc(=O)oc2c1 | 42.7% (active)
Cc1ccc(-n2c(=O)c(C#N)cc3c(=O)n4ccccc4nc32)cc1C | 19.5% (active)
CCN1CCN(C(=O)c2cc3cc4ccc(OC)cc4nc3s2)CC1 | 74.1% (active)
Cc1cc(=O)n2[nH]c(-c3cccc(Cl)c3)cc2n1 | 82.4% (active)
COC(=O)c1cc(-c2cccs2)nc2ccccc12 | 96.2% (active)
COc1ccc2[nH]c3c(=O)n(Cc4ccco4)cnc3c2c1 | -2.61% (inactive)

Reference: PubChem BioAssay AID652141 (The Scripps Research Institute Molecular Screening Center, 2013)
